Results published in the supplement of paper PMC10849652.
The full data set covers some 8,800 targets. This sample favours those with a hit. About 0.5% of all pairs of compound and target were hits.

Key:
Assay in all cases: log2 fold change, soluble protein after heating vs DMSO (PISA); higher = thermal stabilisation; K562 lysate, 10 uM; active = over 0.2 and 3.5 SD of the protein, either way, in both replicates (recomputed)
[1] = compound: CCCS(=O)(=O)Nc1ccc(F)c(C(=O)c2c[nH]c3ncc(-c4ccc(Cl)cc4)cc23)c1F [vemurafenib]
How it was run: (§1)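 Pellets of K562 cells were dounce-homogenised in PBS pH 7.4 with 1 mM MgCl2, and the crude extract was held at 1 mg/mL protein for a 30 min treatment with 10 μM compound. Aliquots were heated for 3 min over 48°C-58°C and pooled before NP-40 was added to 0.5% at 4°C. The supernatant from 21,000xg for 90 min was quantified by TMTpro 16plex LC-MS/MS with channel sums equalised. Values are reported from duplicates as log-two fold change in thermal stability relative to solvent controls.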

[2] = compound: CCCS(=O)(=O)Nc1ccc(F)c(C(=O)c2c[nH]c3ncc(Cl)cc23)c1F
How it was run: as §1

[3] = compound: CCN(CCCOc1ccc2c(Nc3cc(CC(=O)Nc4cccc(F)c4)[nH]n3)ncnc2c1)CCOP(=O)(O)O [barasertib]
How it was run: as §1

[4] = compound: CC[C@@H]1C(=O)N(C)c2cnc(Nc3ccc(C(=O)NC4CCN(C)CC4)cc3OC)nc2N1C1CCCC1
How it was run: as §1

[5] = compound: CC[C@@H]1C(=O)N(C)c2cnc(Nc3ccc(C(=O)N[C@H]4CC[C@H](N5CCN(CC6CC6)CC5)CC4)cc3OC)nc2N1C(C)C [volasertib]
How it was run: as §1

[6] = compound: CCn1c(C(=O)N(C2CC2)C2CC2)cc2c3c(ncn3C)c(Nc3cc(C)n(C)n3)nc21
How it was run: as §1

[7] = compound: CCn1cc(-c2ccnc3[nH]c(-c4cccc(CN(C)C)c4)cc23)c(-c2ccc(NC(=O)N(C)C)cc2)n1
How it was run: as §1

[8] = compound: CN1CCC(CNc2ccc3ncc(-c4cccc(OC(F)(F)F)c4)n3n2)CC1
How it was run: as §1

[9] = compound: CN1CCN(CCOc2cc(OC3CCOCC3)c3c(Nc4c(Cl)ccc5c4OCO5)ncnc3c2)CC1 [saracatinib]
How it was run: as §1

[10] = compound: CN1CCN(c2nc(C3=C(c4c[nH]c5ccccc45)C(=O)NC3=O)c3ccccc3n2)CC1 [sotrastaurin]
How it was run: as §1

[11] = compound: CN1CC[C@H](c2c(O)cc(O)c3c(=O)cc(-c4ccccc4Cl)oc23)[C@H](O)C1 [alvocidib]
How it was run: as §1

[12] = compound: CN1CCc2c(c3ccccc3n2Cc2ccc(C(=O)NO)cc2)C1 [Tubastatin A]
How it was run: as §1

[13] = compound: CNC(=O)C1=CC=CC=C1NC2=NC(=NC=C2Cl)NC3=C(C=C(C=C3)N4CCOCC4)OC
How it was run: as §1

[14] = compound: CNC(=O)c1ccc(Nc2ncc(C(F)(F)F)c(NCc3nccnc3N(C)S(C)(=O)=O)n2)cc1 [defactinib]
How it was run: as §1

[15] = compound: CNc1nc(-c2ccc3c(N)n[nH]c3c2)cc(N2C[C@@H](C(=O)NC3CCCCC3)CC[C@H]2C)n1
How it was run: as §1

[16] = compound: COC(=O)N[C@@H](C)CNc1nccc(-c2cn(C(C)C)nc2-c2cc(Cl)cc(NS(C)(=O)=O)c2F)n1 [encorafenib]
How it was run: as §1

[17] = compound: COC(=O)[C@H](CCSC)NC(=O)C1=C(C=C(C=C1)NC[C@H](CS)N)C2=CC=CC=C2
How it was run: as §1

[18] = compound: COc1cc(Nc2ncc3c(n2)-c2ccc(Cl)cc2C(c2c(F)cccc2OC)=NC3)ccc1C(=O)O [alisertib]
How it was run: as §1

[19] = compound: COc1cc2nc(-c3cc(F)ccc3O)nc(N[C@@H]3CNC[C@H]3C(C)(C)O)c2cc1OC
How it was run: as §1

[20] = compound: COc1cc2ncnc(Nc3ccc(F)c(Cl)c3)c2cc1OCCCN1CCOCC1 [gefitinib]
How it was run: as §1

Measured: log2 fold change

CSPP1 (UniProt Q1MSJ5)
Chain of UniProt Q1MSJ5 (Q1MSJ5 whole entry, looked up): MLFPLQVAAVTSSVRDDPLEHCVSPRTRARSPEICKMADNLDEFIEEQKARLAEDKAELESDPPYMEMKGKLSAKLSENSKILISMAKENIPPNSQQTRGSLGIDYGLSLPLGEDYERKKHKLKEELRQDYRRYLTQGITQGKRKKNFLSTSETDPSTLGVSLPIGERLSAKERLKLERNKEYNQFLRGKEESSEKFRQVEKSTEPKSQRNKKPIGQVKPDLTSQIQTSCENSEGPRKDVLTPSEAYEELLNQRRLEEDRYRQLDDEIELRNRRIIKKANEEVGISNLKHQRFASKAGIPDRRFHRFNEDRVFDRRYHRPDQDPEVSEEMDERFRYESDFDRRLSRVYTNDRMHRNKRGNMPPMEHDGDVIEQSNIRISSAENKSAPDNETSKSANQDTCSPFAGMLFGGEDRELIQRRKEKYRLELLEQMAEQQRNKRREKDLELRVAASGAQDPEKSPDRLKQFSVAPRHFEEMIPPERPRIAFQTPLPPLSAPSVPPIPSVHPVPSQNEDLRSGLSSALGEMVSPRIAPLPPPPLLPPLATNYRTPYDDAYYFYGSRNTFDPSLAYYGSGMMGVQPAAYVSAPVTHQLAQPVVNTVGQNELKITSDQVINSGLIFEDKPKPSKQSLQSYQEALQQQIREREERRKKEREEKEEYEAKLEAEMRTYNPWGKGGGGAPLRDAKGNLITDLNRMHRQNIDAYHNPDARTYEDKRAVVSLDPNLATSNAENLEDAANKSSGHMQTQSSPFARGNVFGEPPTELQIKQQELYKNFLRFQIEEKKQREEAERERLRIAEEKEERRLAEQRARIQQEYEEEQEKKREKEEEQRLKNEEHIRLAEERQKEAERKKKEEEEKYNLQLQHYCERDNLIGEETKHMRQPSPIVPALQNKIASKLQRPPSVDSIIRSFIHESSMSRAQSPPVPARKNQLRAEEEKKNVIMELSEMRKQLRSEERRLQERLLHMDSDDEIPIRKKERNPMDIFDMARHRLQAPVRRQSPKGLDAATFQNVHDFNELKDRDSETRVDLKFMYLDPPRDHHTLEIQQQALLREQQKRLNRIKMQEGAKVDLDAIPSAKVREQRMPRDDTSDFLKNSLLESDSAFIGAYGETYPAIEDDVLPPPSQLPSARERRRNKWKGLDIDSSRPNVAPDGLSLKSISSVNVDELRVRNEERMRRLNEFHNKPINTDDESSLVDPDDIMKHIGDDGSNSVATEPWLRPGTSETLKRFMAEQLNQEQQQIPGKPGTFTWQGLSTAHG
inactive: [1] 0.03 | [3] 0.026 | [4] 0.057 | [5] 0.125 | [6] 0.05 | [7] 0.029 | [8] -0.006 | [9] -0.049 | [10] -0.046 | [11] -0.031 | [12] -0.03 | [13] -0.028 | [14] -0.086 | [15] 0.095 | [16] 0.119 | [17] -0.195 | [18] 0.027 | [19] 0.218 | [20] -0.054
active: [2] -0.505

DDX39A (UniProt O00148)
Chain of UniProt O00148 (O00148 whole entry, looked up): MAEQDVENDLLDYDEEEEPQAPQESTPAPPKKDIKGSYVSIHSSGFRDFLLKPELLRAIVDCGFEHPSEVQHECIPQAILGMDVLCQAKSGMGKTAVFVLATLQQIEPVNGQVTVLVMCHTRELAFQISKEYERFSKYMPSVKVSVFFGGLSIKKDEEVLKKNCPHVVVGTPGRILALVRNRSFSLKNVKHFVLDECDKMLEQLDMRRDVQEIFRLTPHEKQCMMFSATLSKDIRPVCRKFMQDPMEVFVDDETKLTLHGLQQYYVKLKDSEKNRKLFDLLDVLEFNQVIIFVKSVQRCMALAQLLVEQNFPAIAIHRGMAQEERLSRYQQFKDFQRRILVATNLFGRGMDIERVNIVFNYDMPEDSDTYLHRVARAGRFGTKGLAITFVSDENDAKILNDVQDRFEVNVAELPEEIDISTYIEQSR
inactive: [1] 0.021 | [2] 0.021 | [3] 0.047 | [4] -0.049 | [5] -0.071 | [6] -0.028 | [7] -0.041 | [8] -0.027 | [9] -0.032 | [10] -0.002 | [11] -0.017 | [12] -0.171 | [13] -0.006 | [14] 0.003 | [15] -0.025 | [16] 0.001 | [17] 0.163 | [18] -0.026 | [19] 0.004 | [20] 0.009

CHEK2 (UniProt O96017)
Chain of UniProt O96017 (O96017 whole entry, looked up): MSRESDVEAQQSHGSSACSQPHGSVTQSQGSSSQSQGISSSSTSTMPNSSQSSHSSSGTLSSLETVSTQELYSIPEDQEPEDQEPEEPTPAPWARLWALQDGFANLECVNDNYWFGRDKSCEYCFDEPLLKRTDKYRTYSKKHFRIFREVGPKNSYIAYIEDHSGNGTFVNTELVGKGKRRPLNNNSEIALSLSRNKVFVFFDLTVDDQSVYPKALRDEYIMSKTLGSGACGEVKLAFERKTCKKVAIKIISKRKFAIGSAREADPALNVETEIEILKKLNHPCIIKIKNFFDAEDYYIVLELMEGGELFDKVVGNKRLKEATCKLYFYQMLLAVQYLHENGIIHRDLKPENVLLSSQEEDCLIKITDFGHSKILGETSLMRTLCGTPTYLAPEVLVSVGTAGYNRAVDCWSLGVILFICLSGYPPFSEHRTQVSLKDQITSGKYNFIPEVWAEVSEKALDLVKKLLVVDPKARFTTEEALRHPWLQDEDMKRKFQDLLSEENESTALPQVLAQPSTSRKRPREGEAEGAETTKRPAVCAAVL
active: [13] 0.207
inactive: [1] -0.059 | [2] 0.042 | [3] 0.087 | [4] -0.06 | [5] -0.044 | [6] 0.051 | [7] 0.08 | [8] -0.057 | [9] -0.036 | [10] 0 | [11] 0.093 | [12] -0.007 | [14] 0.022 | [15] -0.085 | [16] -0.022 | [17] 0.092 | [18] 0 | [19] -0.052 | [20] 0.09

CNOT2 (UniProt Q9NZN8)
Chain of UniProt Q9NZN8 (Q9NZN8 whole entry, looked up): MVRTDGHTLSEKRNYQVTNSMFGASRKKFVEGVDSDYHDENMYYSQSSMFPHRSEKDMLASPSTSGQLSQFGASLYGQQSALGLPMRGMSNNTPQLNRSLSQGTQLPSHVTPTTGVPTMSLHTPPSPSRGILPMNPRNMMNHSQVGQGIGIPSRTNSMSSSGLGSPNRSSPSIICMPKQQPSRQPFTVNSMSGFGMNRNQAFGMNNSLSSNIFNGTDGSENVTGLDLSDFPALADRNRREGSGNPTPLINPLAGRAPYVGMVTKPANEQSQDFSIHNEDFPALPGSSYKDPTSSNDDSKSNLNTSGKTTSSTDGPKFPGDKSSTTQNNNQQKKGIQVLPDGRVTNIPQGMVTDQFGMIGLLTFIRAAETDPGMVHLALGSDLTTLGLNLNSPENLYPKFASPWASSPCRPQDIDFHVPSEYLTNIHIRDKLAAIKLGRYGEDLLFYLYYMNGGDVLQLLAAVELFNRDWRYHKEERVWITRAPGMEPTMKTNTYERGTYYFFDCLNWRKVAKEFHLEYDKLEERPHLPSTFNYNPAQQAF
inactive: [1] 0.037 | [2] -0.026 | [3] 0.065 | [4] 0.029 | [5] -0.048 | [6] 0.039 | [7] 0.17 | [8] -0.059 | [9] -0.013 | [10] 0.002 | [11] -0.003 | [12] -0.046 | [13] -0.002 | [14] 0.001 | [15] -0.027 | [16] -0.002 | [17] 0.013 | [18] -0.025 | [19] 0.008 | [20] 0.011

CLUH, A0A494C0R8
active: [7] 0.59
inactive: [1] -0.11 | [2] 0.027 | [3] -0.092 | [4] 0.097 | [5] -0.005 | [6] 0 | [8] -0.047 | [9] 0.03 | [10] 0.051 | [11] 0.076 | [12] -0.08 | [13] -0.015 | [14] -0.184 | [15] -0.049 | [16] -0.089 | [17] 0.054 | [18] -0.05 | [19] 0.005 | [20] 0.138

DHRS1 (UniProt Q96LJ7)
Chain of UniProt Q96LJ7 (Q96LJ7 whole entry, looked up): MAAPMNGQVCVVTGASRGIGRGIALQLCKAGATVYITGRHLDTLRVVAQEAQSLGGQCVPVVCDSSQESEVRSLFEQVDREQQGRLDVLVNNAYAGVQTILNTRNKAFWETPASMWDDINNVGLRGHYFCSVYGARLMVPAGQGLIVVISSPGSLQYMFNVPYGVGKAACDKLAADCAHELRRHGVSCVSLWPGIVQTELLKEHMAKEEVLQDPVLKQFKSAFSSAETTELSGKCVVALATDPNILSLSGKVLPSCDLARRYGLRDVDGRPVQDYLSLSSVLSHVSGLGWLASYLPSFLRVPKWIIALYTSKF
inactive: [1] 0.436 | [2] 0.187 | [3] 0.053 | [4] -0.045 | [5] 0.012 | [6] -0.029 | [7] -0.042 | [8] -0.05 | [9] 0.001 | [10] 0.026 | [11] -0.057 | [12] 0.02 | [13] 0.188 | [14] -0.238 | [15] -0.012 | [16] 0.164 | [17] -0.102 | [18] 0.059 | [19] 0.028 | [20] -0.075

DMXL1 (UniProt Q9Y485)
inactive: [1] 0.024 | [2] 0.028 | [3] -0.005 | [4] 0.015 | [5] -0.06 | [6] 0.026 | [7] -0.017 | [8] -0.004 | [9] 0.002 | [10] 0.023 | [11] 0.01 | [12] -0.014 | [13] 0.019 | [14] 0.024 | [15] 0.012 | [16] 0.055 | [17] -0.015 | [18] -0.031 | [19] 0.009 | [20] 0.038

DLD (UniProt P09622)
Chain of UniProt P09622 (P09622 whole entry, looked up): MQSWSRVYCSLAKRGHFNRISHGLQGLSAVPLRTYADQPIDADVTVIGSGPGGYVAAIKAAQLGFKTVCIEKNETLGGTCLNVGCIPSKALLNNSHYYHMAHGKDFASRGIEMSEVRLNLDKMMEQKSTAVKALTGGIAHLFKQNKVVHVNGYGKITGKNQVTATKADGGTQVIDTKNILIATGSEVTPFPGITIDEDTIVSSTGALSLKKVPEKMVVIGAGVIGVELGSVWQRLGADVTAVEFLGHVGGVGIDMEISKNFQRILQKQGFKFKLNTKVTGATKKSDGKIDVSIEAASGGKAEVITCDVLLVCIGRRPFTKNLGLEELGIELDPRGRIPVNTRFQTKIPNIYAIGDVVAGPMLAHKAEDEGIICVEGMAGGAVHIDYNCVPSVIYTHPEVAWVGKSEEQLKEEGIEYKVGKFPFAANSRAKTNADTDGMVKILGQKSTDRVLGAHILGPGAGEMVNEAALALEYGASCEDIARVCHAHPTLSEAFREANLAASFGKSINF
inactive: [1] 0.007 | [2] 0.003 | [3] -0.032 | [4] 0.032 | [5] 0.057 | [6] -0.018 | [7] -0.071 | [8] 0.04 | [9] 0.009 | [10] -0.015 | [11] -0.024 | [12] 0.041 | [13] 0.03 | [14] -0.02 | [15] 0.046 | [16] -0.014 | [17] -0.13 | [18] 0 | [19] 0.008 | [20] -0.055
